From PubChem BioAssay AID651711 (Broad Institute, 2012)
Values joined by “and” are separate entries in the source; they are usually repeats but may differ in a detail not shown here. Equal entries are not always repeated. Out of some 350,000 compounds screened, about 180 (0.051%) were called active. This is one part of a sample in which actives are shown more often than they occur. A number with no mark means an inactive call.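 Rule for the calls: active = mean replicate inhibition above about 25%, with every replicate also reaching it (limit read from the data, passing the limit was not always enough); inconclusive = only one of those two criteria met; inactive = neither criterion met.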

These compounds were tested against Protein disulfide-isomerase A6 (Homo sapiens) (UniProt Q15084) (assay: inhibitors of ERp5-driven insulin aggregation, primary screen, biochemical, turbidity, absorbance 650 nm, single point (AID 651711)). Conditions: 90 min, at 9.99 µM, active compounds read high.
Protein disulfide-isomerase A6 (Homo sapiens), sequence (Q15084 whole entry, looked up): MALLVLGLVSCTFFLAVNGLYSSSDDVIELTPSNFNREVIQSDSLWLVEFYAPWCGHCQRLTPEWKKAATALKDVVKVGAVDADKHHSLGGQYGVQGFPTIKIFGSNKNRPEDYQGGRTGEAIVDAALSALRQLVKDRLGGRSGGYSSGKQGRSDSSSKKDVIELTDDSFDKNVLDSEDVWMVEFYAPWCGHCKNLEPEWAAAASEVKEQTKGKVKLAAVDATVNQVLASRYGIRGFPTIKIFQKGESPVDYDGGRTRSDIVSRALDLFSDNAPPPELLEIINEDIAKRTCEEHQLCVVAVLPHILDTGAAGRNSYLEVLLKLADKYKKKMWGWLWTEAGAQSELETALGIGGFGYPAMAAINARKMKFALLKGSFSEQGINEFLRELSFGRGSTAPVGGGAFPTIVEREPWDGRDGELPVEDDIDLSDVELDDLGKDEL

Row | SMILES | inhibition
1 | C[C@@H]1CN([C@@H](C)CO)S(=O)(=O)c2ccc(C#CC(C)(C)O)cc2O[C@H]1CN(C)C(=O)CN(C)C | -0.244%
2 | COCC(=O)Nc1ccc2c(c1)[C@@H]1C[C@H](CC(=O)NCc3ccc(-c4ccccc4)cc3)O[C@H](CO)[C@@H]1O2 | -0.847%
3 | C[C@@H]1CN([C@H](C)CO)C(=O)Cc2cc(NC(=O)Nc3cccc4ccccc34)ccc2O[C@@H]1CN(C)Cc1ccc(C(=O)O)cc1 | 2.16%
4 | CC(=O)Nc1ccc2c(c1)C(=O)N(C)[C@H]1CC[C@@H](CC(=O)NCC3CC3)O[C@H]1CO2 | 39.3% (active)
5 | CO[C@@H]1CN(C)C(=O)c2ccc(NC(=O)NC(C)C)cc2OC[C@@H](C)N(Cc2ccc(-c3ccccn3)cc2)C[C@H]1C | -3.96%
6 | CO[C@@H](CN(C)C(=O)c1cnccn1)[C@@H](C)CN([C@@H](C)CO)S(=O)(=O)c1ccc(Cl)cc1 | 0.364%
7 | COc1ccc(C#Cc2ccc([C@@H]3[C@@H](CO)N4C(=O)CN(C(=O)c5ccc(F)cc5)C[C@@H]34)cc2)cc1 | 6.45%
8 | O=C(C[C@@H]1C[C@@H]2c3cc(NC(=O)c4ccc5c(c4)OCO5)ccc3O[C@@H]2[C@H](CO)O1)NCC1CC1 | -3.55%
9 | COCC(=O)Nc1ccc2c(c1)C(=O)N(C)[C@@H]1CC[C@H](CC(=O)NCC3CC3)O[C@@H]1CO2 | 7.57%
10 | CO[C@@H]1CN(C)C(=O)c2cc(NC(=O)Nc3cccc(F)c3)ccc2OC[C@H](C)N(C)C[C@@H]1C | 2.15%
11 | Cc1cccc(-c2ccc([C@@H]3[C@H](CO)N4CCCCN(Cc5ccncc5)C[C@@H]34)cc2)c1 | 10.1%
12 | O=S(=O)(c1ccccc1)N1CCCCN2[C@@H](CO)[C@H](c3ccc(C#Cc4cccnc4)cc3)[C@@H]2C1 | -0.401%
13 | O=C(N[C@@H]1CC[C@H](CCn2cc(-c3ccccc3)nn2)O[C@H]1CO)c1cnccn1 | 19.2%
14 | COc1cccc(C(=O)OCC(=O)c2[nH]c(C)c(C(C)=O)c2C)c1 | 27.2% (active)
15 | CO[C@H]1CN(C)C(=O)c2ccc(NC(=O)C3CCC3)cc2OC[C@@H](C)N(Cc2ccccn2)C[C@H]1C | -2.1%
16 | O=C(C[C@H]1CC[C@@H]2[C@H](COC[C@H](O)CN2Cc2ccccc2F)O1)NC1CCC1 | -3.28%
17 | CCN1C(=O)N[C@@H]2C[C@H](C(=O)N3CCCC3)[C@H](C)[C@H](c3ccccc3)C[C@@H]21 | 0.542%
18 | O=C(CCN1CCCCC1)NCC[C@H]1CC[C@@H](NC(=O)C2CCOCC2)[C@H](CO)O1 | -1.07%
19 | C[C@@H]1CN([C@H](C)CO)C(=O)c2cc(C#CCC3CCCC3)cnc2O[C@H]1CN(C)C(=O)c1cnccn1 | -0.111%
20 | C[C@H]1CN([C@@H](C)CO)S(=O)(=O)c2ccc(C#CCN(C)C)cc2O[C@@H]1CN(C)Cc1ccc(F)cc1 | 3.33%
21 | C[C@H](NC(=O)[C@H]1N[C@H]2c3ccc(-c4ccc(C(=O)N(C)C)cc4)c(=O)n3C[C@H]2[C@@H]1CO)c1ccccc1 | -1.53%
22 | CCC(=O)N(C)C[C@@H]1Oc2cc(C#CC(C)(C)O)ccc2S(=O)(=O)N([C@@H](C)CO)C[C@@H]1C | -4%

Row | SMILES | inhibition
23 | COCC#Cc1ccc([C@H]2[C@H](CO)N3C(=O)CN(C(=O)Nc4ccccc4F)C[C@@H]23)cc1 | 3.85%
24 | COc1ccc(S(=O)(=O)Nc2ccc3c(c2)C(=O)N([C@@H](C)CO)C[C@H](C)[C@H](CN(C)Cc2ccc(C(=O)O)cc2)O3)cc1 | 4.86%
25 | CNC(=O)C[C@@H]1CC[C@@H]2[C@@H](COc3ccc(NC(=O)Nc4ccccc4OC)cc3C(=O)N2C)O1 | 5.92%
26 | CCCN1C[C@H](C)[C@@H](OC)CN(C)C(=O)c2ccc(NC(=O)C3CCOCC3)cc2OC[C@@H]1C | 0.943%
27 | CO[C@H]1CN(C)C(=O)c2cc(NC(=O)C3CCC3)ccc2OC[C@H](C)N(CC2CCCCC2)C[C@@H]1C | -3.58%
28 | C[C@@H]1CN([C@H](C)CO)C(=O)Cc2cc(NC(=O)Nc3ccccc3)ccc2O[C@@H]1CN(C)Cc1ccc(C(F)(F)F)cc1 | 1.88%
29 | CCCNC(=O)N1C[C@H](C)[C@@H](OC)CN(C)C(=O)c2ccc(NC(=O)CC)cc2OC[C@@H]1C | 7.86%
30 | O=C(NCC[C@@H]1CC[C@@H](NS(=O)(=O)c2cccc(F)c2)[C@H](CO)O1)C1CC1 | -3.52%
31 | C[C@@H]1CN([C@@H](C)CO)C(=O)Cc2cc(NC(=O)CCN3CCOCC3)ccc2O[C@@H]1CN(C)C(=O)Nc1cccc2ccccc12 | 7.67%
32 | O=C(c1ccncc1)N1C[C@H]2[C@@H](c3ccccc31)[C@H](CO)N2Cc1ccc(F)cc1 | -3.32%
33 | COCCNC(=O)c1ccccc1NS(=O)(=O)c1ccc(C)c([N+](=O)[O-])c1 | 32.3% (active)
34 | Cc1cccc(-c2ccccc2[C@@H]2[C@H](C#N)N(c3ncc(-c4ccccc4)s3)[C@H]2CO)c1 | 5.5%
35 | CCCNC(=O)N1[C@@H]2CNC[C@H]1C2c1ccc(-c2cccc(C)c2)cc1 (some centres undefined) | 2.37% and -1.56%
36 | C[C@@H]1CN([C@H](C)CO)C(=O)c2cc(NC(=O)CCCN(C)C)ccc2O[C@@H](C)CCCCO[C@@H]1CN(C)Cc1ccncc1 | -3.78%
37 | O=C(CN1CCOCC1)N[C@@H]1CC[C@@H](CCNC(=O)C2CCCCC2)O[C@@H]1CO | 0.632%
38 | COc1ccc(C#Cc2cccc(-c3nc(C(=O)O)cc4c3[C@@H](CCO)N(S(=O)C(C)(C)C)C4)c2)cc1OC (some centres undefined) | -1.96%
39 | C[C@@H](NC(=O)C[C@@H]1C=C[C@@H](NC(=O)CN2CCOCC2)[C@H](CO)O1)c1ccccc1 | 10.6%
40 | COc1ccc(Br)cc1/C=N/Nc1ccc(S(=O)(=O)Nc2ccccc2C(=O)O)cc1[N+](=O)[O-] | -6.38%
41 | CCC(=O)Nc1ccc2c(c1)OC[C@H](C)N(C(=O)c1ccccc1F)C[C@@H](C)[C@H](OC)CN(C)C2=O | 12.1%
42 | CC(C)NC(=O)N(C)C[C@H]1Oc2c(NC(=O)Nc3ccc(F)cc3)cccc2C(=O)N([C@@H](C)CO)C[C@@H]1C | 0.87%
43 | C[C@@H]1CN([C@H](C)CO)C(=O)c2cc(-c3ccc(F)cc3)cnc2O[C@@H]1CN(C)C(=O)C1CCC1 | 1.7%
44 | C[C@@H]1CN([C@H](C)CO)C(=O)c2cc(NS(=O)(=O)c3ccc(F)cc3)ccc2O[C@@H]1CN(C)C(=O)Nc1cccc2ccccc12 | 13.7%

Row | SMILES | inhibition
45 | Cc1ccc(S(=O)(=O)N(C)C[C@@H]2OCc3ccccc3-c3c(n(C)c4ccccc34)C(=O)N([C@@H](C)CO)C[C@@H]2C)cc1 | 3.4%
46 | COc1ccc(-c2ccc([C@@H]3[C@@H](C#N)N(C(=O)C4CCCCC4)[C@H]3CO)cc2)cc1 | -2.17%
47 | CNC[C@H]1Oc2ccc(NS(=O)(=O)c3cn(C)cn3)cc2C(=O)N([C@@H](C)CO)C[C@@H]1C | -3.85%
48 | C[C@H](CO)N1C[C@H](C)[C@H](CN(C)Cc2ccc(Oc3ccccc3)cc2)Oc2c(NC(=O)CCCCCC(=O)Nc3ccccc3N)cccc2C1=O | 1.76%
49 | COCC(=O)N1C[C@@H]2[C@H](c3ccccc31)[C@@H](CO)N2C(=O)C1CC1 | -1.61%
50 | Cc1[nH]c2ccccc2c1CC(=O)Nc1ccc(Nc2cccnc2)c(-c2cccc(Cl)c2)c1 | -5.11%
51 | C[C@@H]1CN([C@@H](C)CO)C(=O)c2cc(NS(=O)(=O)c3ccccc3)ccc2O[C@@H]1CN(C)Cc1ccc(C(=O)O)cc1 | -2.81%
52 | C/C=C/c1ccccc1[C@H]1[C@@H](C#N)N(C(C)=O)[C@@H]1CO | 0.399%
53 | COC(=O)[C@@H]1[C@@H](CO)[C@@H]2Cn3c(ccc(-c4ccc(OC)cc4)c3=O)[C@@H]2N1S(C)(=O)=O | 4.09%
54 | O=C(C[C@@H]1CC[C@H](NC(=O)NC2CCCCC2)[C@H](CO)O1)NCc1ccc(F)cc1 | -0.201%
55 | COc1ccc(S(=O)(=O)N(C)C[C@H]2Oc3ccc(N(C)C)cc3C(=O)N([C@@H](C)CO)C[C@@H]2C)cc1 | -9.71%
56 | CN1C(=O)c2cc(NC(=O)c3cnccn3)ccc2OC[C@H]2O[C@@H](CC(=O)NCC3CCCCC3)CC[C@@H]21 | -4.79%
57 | CO[C@@H]1CN(C)C(=O)c2cc(NS(=O)(=O)CC(F)(F)F)ccc2OC[C@H](C)N(C)C[C@H]1C | 1.29%
58 | COc1ccccc1-c1cnc2c(c1)C(=O)N([C@H](C)CO)C[C@H](C)[C@@H](CN(C)C(=O)CC1CC1)O2 | -2.32%
59 | O=C(NC1CCC1)[C@H]1[C@H](CO)[C@H]2Cn3c(ccc(-c4ccccc4)c3=O)[C@@H]1N2Cc1cocn1 | -0.224%
60 | C[C@@H]1CN([C@@H](C)CO)C(=O)Cc2cc(NS(=O)(=O)c3cccs3)ccc2O[C@H]1CN(C)S(=O)(=O)c1ccc(F)cc1 | 18.7%
61 | CO[C@@H]1CN(C)C(=O)c2cc(NC(=O)c3ccccc3F)ccc2OC[C@H](C)N(C(C)=O)C[C@@H]1C | 3.35%
62 | O=C(C[C@H]1CC[C@H]2[C@@H](COC[C@@H](O)CN2CC2CCCC2)O1)NCC1CC1 | 5.23%
63 | Cc1noc(C)c1S(=O)(=O)Nc1ccc2c(c1)C(=O)N([C@H](C)CO)C[C@H](C)[C@H](CN(C)S(C)(=O)=O)OCCCC[C@H](C)O2 | -0.161%
64 | O=C(Cc1cccnc1)N1CC(=O)N2[C@@H](CO)[C@H](c3ccc(C#CC4CC4)cc3)[C@@H]2C1 | 1.76%
